Experiments:
Type in all cases: functional
Plasmodium falciparum [1] = assay: GSK_TCMDC: Inhibition of Plasmodium falciparum 3D7 in whole red blood cells, using parasite LDH activity as an index of growth. Test compounds present at 2uM
Plasmodium falciparum [2] = assay: GSK_TCMDC: Inhibition of Plasmodium falciparum Dd2 in whole red blood cells, using parasite LDH activity as an index of growth. Test compounds present at 2uM
HepG2 = assay: GSK_TCMDC: Percent inhibition of human HepG2 cell line. Test compounds present at 10uM.

SMILES	Inhibition (Plasmodium falciparum [1]) [%]	Inhibition (Plasmodium falciparum [2]) [%]	Inhibition (HepG2) [%]
CCCCCC(NCCCC)c1ccc(OCCOc2ccc(C(CCCCC)NCCCC)cc2)cc1.Cl (stereo unspecified)	88	96	99
COC(=O)c1cccc(CNCc2ccc(-c3ccc(-c4nc5ccccc5[nH]4)s3)cc2)c1.O=C(O)C(F)(F)F	100	79	20
Clc1ccc2nc(-c3cccnc3)[nH]c2c1	92	97	0
CCCSc1nc2c(c(=O)n1CCc1ccccc1)C1(CCCC1)Cc1ccccc1-2	99	53	46
CC(C)Cc1cnc2nc(N)nc(N)c2c1.Cl	98	0	66
Oc1cccc2ccc(Nc3ccccn3)nc12	99	93	72
O=C(Nc1ccc(Cl)cc1)NC1CCN(CCCCCNC(=O)C2CC2c2ccc(Cl)c(Cl)c2)CC1 (stereo unspecified)	100	18	51
